From PubChem
This is one part of a sample in which hits are shown more often than they occur.
Pf apPOL inh: Pf-apPOL inhibitors, biochemical, fluorescence | Plasmodium falciparum apicoplast DNA polymerase (apPOL) | Recombinant Pf-apPOL, molecular beacon fluorescence, 1.5 h | 210,000 compounds, 0.25% hits | inhibition, % at 10 µM
mHTT-CaM PPI inh: mutant huntingtin-calmodulin interaction inhibitors – biochemical, AlphaScreen, primary screen; P42858; AlphaScreen His-mHTT/GST-CaM binding, luminescence; inhibition, % at 15 µM; 190,000 compounds, 3.6% hits; AID 1671202, 2021;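 note: 0% = both proteins with DMSO and 100% = one protein alone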
* marks the source's active call; other numbers are inactive results. Cut-off read from the data, not from the text of the source: active = inhibition above about 50%; inactive = the rest.

What do the screens show for `O=C(c1ccc2c(c1)CCC2)C1CCC1`?
Pf apPOL inh: 4

How did CC(=O)c1ccc(NC(=O)CSc2nc3ccccc3s2)cc1 do in these assays?
Pf apPOL inh: -1; mHTT-CaM PPI inh: 0

Results for N#C/C(=C\c1ccco1)c1nc(-c2ccccc2)cs1 ?
Pf apPOL inh: -3; mHTT-CaM PPI inh: -10

How did O=C(c1cc(F)cc(F)c1)N1CCC(n2c(-c3ccco3)nc3cccnc32)C1 (centres undefined) do in these assays?
Pf apPOL inh: -2; mHTT-CaM PPI inh: 28

Results for CCN1c2cc(C)ccc2-n2cccc2C12CCN(C(=O)Nc1cccc(F)c1)CC2 ?
Pf apPOL inh: 5; mHTT-CaM PPI inh: 72*

Results for CN1C(=O)c2cccnc2Sc2cc(C(=O)Nc3cc(F)cc(F)c3)ccc21 ?
Pf apPOL inh: -1; mHTT-CaM PPI inh: -5

Results for Cn1nc(C(=O)NCc2ccccc2)c2c1CCN(C(=O)COc1ccc(Cl)cc1)C2 ?
Pf apPOL inh: -7; mHTT-CaM PPI inh: 87*

Results for Cc1ccc(NCCNS(=O)(=O)c2ccc(-c3csc(C)n3)s2)nn1 ?
Pf apPOL inh: -6; mHTT-CaM PPI inh: 99*

What do the screens show for `CC(C)=CCCC1(C)OC(=O)N(CCC(=O)O)C1(C)O` (centres undefined)?
mHTT-CaM PPI inh: -6

Results for Cc1cccc(OCC(=O)O/N=C(\N)c2ccncc2)c1C ?
Pf apPOL inh: -6; mHTT-CaM PPI inh: inactive

How did Cc1ccc(-n2nc3c(c2NC(=O)c2ccc(F)cc2)CSC3)c(C)c1 do in these assays?
Pf apPOL inh: 57*; mHTT-CaM PPI inh: 28

Results for CC(C)(C)n1nc2c(c1NC(=O)c1cccc(Br)c1)CSC2 ?
Pf apPOL inh: 3; mHTT-CaM PPI inh: 53*

Results for Cc1ccc(C(NC(=O)Cc2cc3ccccc3[nH]2)C(=O)Nc2ccc3c(c2)OCCO3)cc1 (centres undefined) ?
Pf apPOL inh: -5; mHTT-CaM PPI inh: 53*

How did CC(C)(C)C1CC=C2C(C#N)=C(N)C(C#N)(C#N)C(CCc3ccccc3)C2C1 (centres undefined) do in these assays?
Pf apPOL inh: -12; mHTT-CaM PPI inh: 65*

What do the screens show for `CSc1cccc(NC(=O)N2CCC3(CC2)Nc2ccccc2-n2cccc23)c1`?
Pf apPOL inh: -5; mHTT-CaM PPI inh: 84*

What do the screens show for `CCOc1ccc(-c2ccc(SCc3ccc([N+](=O)[O-])cc3)nn2)cc1`?
Pf apPOL inh: -10; mHTT-CaM PPI inh: 2

How did c1csc(-c2cc3ccccc3[nH]2)c1 do in these assays?
Pf apPOL inh: 11

Results for CC(C)c1ccc(CNC(=O)c2nc3cccnc3n(C)c2=O)cc1 ?
Pf apPOL inh: 0; mHTT-CaM PPI inh: 62*

What do the screens show for `Cc1ccc(NC(=O)C2CCN(c3cc(Br)ccc3C)C2=O)cc1C` (centres undefined)?
Pf apPOL inh: 4; mHTT-CaM PPI inh: 74*

What do the screens show for `Oc1ccc(C2Oc3ccccc3C3CC(c4cccs4)=NN32)c(O)c1` (centres undefined)?
Pf apPOL inh: 9; mHTT-CaM PPI inh: 64*

What do the screens show for `CCOc1ccc2c(c1)C(=O)c1cc(OCC(=O)O)ccc1-2`?
Pf apPOL inh: -1; mHTT-CaM PPI inh: 2

How did CC(C)(C)c1ccc(/C=C2\C(=O)Nc3ccc(Br)cc32)cc1 do in these assays?
Pf apPOL inh: -7; mHTT-CaM PPI inh: 90*

Results for Cc1nc(N)sc1-c1csc(Nc2cccc(C(=O)O)c2)n1 ?
Pf apPOL inh: -2; mHTT-CaM PPI inh: 30

Results for COCC(=O)NC1CCc2[nH]c3c(C)cccc3c2C1 (centres undefined) ?
Pf apPOL inh: -2; mHTT-CaM PPI inh: 10

What do the screens show for `O=C(NCCC1CCN(C(=O)NC2CCCCC2)CC1)c1ccccc1Cl`?
Pf apPOL inh: 9; mHTT-CaM PPI inh: -6

How did N#CC1=C(N)Oc2cc(N)ccc2C1c1cc(Br)cs1 (centres undefined) do in these assays?
Pf apPOL inh: -2; mHTT-CaM PPI inh: 13

How did CS(=O)(=O)Nc1cccc2cccnc12 do in these assays?
Pf apPOL inh: -4; mHTT-CaM PPI inh: 47

How did NS(=O)(=O)c1cccc(NS(=O)(=O)c2ccccc2)c1 do in these assays?
Pf apPOL inh: 18

What do the screens show for `CC1Cc2ccccc2N1C(=O)c1ccc2nc(N3C(=O)CCC3=O)sc2c1` (centres undefined)?
Pf apPOL inh: -5; mHTT-CaM PPI inh: 52*

How did CCCn1ncc(N2CCC(C(=O)NCc3cccc(C)c3)CC2)cc1=O do in these assays?
Pf apPOL inh: -3; mHTT-CaM PPI inh: 0

Results for CC(C)(C)C(=O)Nc1cccnc1N1CCOCC1 ?
Pf apPOL inh: -4; mHTT-CaM PPI inh: 11

Results for COc1ccc(N(C)C(=O)c2nc(C)n(C3CCN(C)CC3)c2C)cc1 ?
Pf apPOL inh: 6; mHTT-CaM PPI inh: 76*

How did COc1cccc(C(=O)N2CCc3c(c(C(=O)NCc4ccccc4)nn3C)C2)c1 do in these assays?
Pf apPOL inh: -5; mHTT-CaM PPI inh: 69*

Results for Cc1c(Cl)c([N+](=O)[O-])nn1CC(=O)Nc1cc(C(F)(F)F)ccc1Cl ?
Pf apPOL inh: 0; mHTT-CaM PPI inh: 2

What do the screens show for `COc1ccc(N2CN=c3s/c(=C\c4cccc(Br)c4)c(=O)n3C2)cc1`?
Pf apPOL inh: -8; mHTT-CaM PPI inh: 12

What do the screens show for `COc1ccc(N2CCN(CC(O)COC3CC(C)CCC3C(C)C)CC2)cc1` (centres undefined)?
Pf apPOL inh: 0; mHTT-CaM PPI inh: 62*

Results for Cc1nc2ccccc2c(=O)n1Cc1cccnc1 ?
Pf apPOL inh: -3; mHTT-CaM PPI inh: 0

Results for O=C1OC(/C=C/c2cccc([N+](=O)[O-])c2)=NC/1=C\c1cccs1 ?
Pf apPOL inh: 19; mHTT-CaM PPI inh: 4

What do the screens show for `Cc1ccccc1CNC(=O)CCC1CCCN(C(=O)Nc2ccccc2)C1` (centres undefined)?
Pf apPOL inh: -3; mHTT-CaM PPI inh: 2

How did COc1ccc(-c2ccccc2[C@H]2[C@@H]3C=CCC[C@@]3(C)C(=O)N2Cc2ccccc2)cc1 do in these assays?
Pf apPOL inh: -3; mHTT-CaM PPI inh: 67*

What do the screens show for `COc1ccc(N2C(=O)CC(N(O)c3ccccc3)C2=O)cc1` (centres undefined)?
Pf apPOL inh: -1; mHTT-CaM PPI inh: 1

Results for O=C(c1ccco1)N1CCCC2(C1)Nc1ccccc1NC2=NCc1ccccc1 (centres undefined) ?
Pf apPOL inh: -5; mHTT-CaM PPI inh: 84*

How did Cn1c(C(=O)NCCN2CCCCC2)cc2c1CCN(Cc1ccc(F)cc1)C2 do in these assays?
Pf apPOL inh: 2; mHTT-CaM PPI inh: 47

Results for COc1ccc(-c2cn3ccn(-c4ccc(OC)c(Cl)c4)c(=O)c3n2)cc1 ?
Pf apPOL inh: 1; mHTT-CaM PPI inh: -6

Results for O=C1CCCC2=C1C(c1cccs1)C1=C(N2)c2ccccc2C1=O (centres undefined) ?
Pf apPOL inh: 2; mHTT-CaM PPI inh: 31

How did Cc1nc2c(C(=O)NCCc3ccccc3)c[nH]n2c(=O)c1Cl do in these assays?
Pf apPOL inh: -9; mHTT-CaM PPI inh: 16

How did COc1ccccc1/C=C1\SC(=N)N(c2ccc(F)cc2)C1=O do in these assays?
Pf apPOL inh: -4; mHTT-CaM PPI inh: 15

What do the screens show for `CCCN1CC=C2C(C#N)=C(N)C(C#N)(C#N)C(c3ccccc3Cl)C2C1` (centres undefined)?
Pf apPOL inh: -2; mHTT-CaM PPI inh: 38

How did O=C(CN1CCCC1)N1N=C(c2ccccc2)CC1c1ccc2c(c1)OCO2 (centres undefined) do in these assays?
Pf apPOL inh: 4; mHTT-CaM PPI inh: 99*

What do the screens show for `Cc1cc(C2CCCN2C(=O)c2cccc(F)c2)no1` (centres undefined)?
Pf apPOL inh: 0; mHTT-CaM PPI inh: -4
